# From the supplement of paper PMC11150407
# About 180 (8.6%) of roughly 2,100 compounds showed an effect of 50% or more. The entries come from a sample that favours strong results as a whole.
# Test system: MOLM1 and UCSD/AML1 (averaged)
# Assay: cell viability relative to DMSO control (POC); higher = less growth inhibition
# Details: 1 µM; 72 h
# Protocol: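 Primary viability screen in the 3q26 EVI1-high AML cell lines MOLM1 and UCSD/AML1 (1.5e3 cells/well, 384-well), compounds at 1 uM for 72 h. ATP CellTiter-Glo read-out given as percent of viable cells over DMSO control (POC), averaged over duplicates. DMSO was the negative control and 5 uM etoposide the positive control. This mapping covers the MicroSource Spectrum and Selleck anticancer libraries (drug names).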
row,SMILES,cell viability [%]
1,O=c1[nH]c2ccccc2n1C1CCN(CCCC(c2ccc(F)cc2)c2ccc(F)cc2)CC1,94.7
2,COc1cc([C@@H]2c3cc4c(cc3[C@H](O)[C@H]3COC(=O)[C@H]23)OCO4)cc(OC)c1OC,6.17
3,COc1ccc(CCN2CCC(Nc3nc4ccccc4n3Cc3ccc(F)cc3)CC2)cc1,95.2
4,CN(CC[C@H](N)CC(=O)N[C@H]1C=C[C@H](n2ccc(N)nc2=O)O[C@@H]1C(=O)O)C(=N)N,114
5,CC[C@@H](CO)NC(=O)[C@@H]1C=C2c3cccc4[nH]cc(c34)C[C@H]2N(C)C1,98
6,C[C@@H]1C[C@@H]([C@H](O)CC2CC(=O)NC(=O)C2)C(=O)[C@@H](C)C1,18.4
7,CC1=C(O)C(=O)C=C2C1=CC=C1[C@@]2(C)CC[C@@]2(C)[C@@H]3C[C@](C)(C(=O)O)CC[C@]3(C)CC[C@]12C,30.1
8,CN1C2CCC1CC(O)C2 (stereo not drawn),109
9,C[C@@H](CO)NC(=O)[C@@H]1C=C2c3cccc4[nH]cc(c34)C[C@H]2N(C)C1,102
10,O=C(NC(=O)c1ccccc1Cl)Nc1ccc(OC(F)(F)F)cc1,113
11,CC(C)=CCC[C@]1(C)C=Cc2c(O)c3c(c(CC=C(C)C)c2O1)O[C@]12C(=C[C@@H]4C[C@H]1C(C)(C)O[C@@]2(C/C=C(/C)C(N)=O)C4=O)C3=O,13.2
12,COc1ccc2c(c1OC)C(=O)O[C@H]2[C@H]1c2cc3c(cc2CCN1C)OCO3,93.9
13,O=C1CCC[C@@H]2[C@H]3C[C@@H](CN12)[C@@H]1CCCCN1C3.[O-][Cl+3]([O-])([O-])O,95.6
14,C[C@@H]1O[C@@H](O[C@H]2CC[C@]3(C=O)[C@H]4CC[C@]5(C)[C@@H](C6=CC(=O)OC6)CC[C@]5(O)[C@@H]4CC[C@]3(O)C2)[C@H](O)[C@H](O)[C@H]1O,1.83
15,C=C[C@H]1CN2CC[C@H]1C[C@@H]2[C@@H](O)c1ccnc2ccccc12,113
16,COC(=O)C1=CCCN(C)C1,98.5
17,CC1(C)C(=O)C=C[C@]2(C)[C@H]3CC[C@@]4(C)[C@H](c5ccoc5)OC(=O)[C@H]5O[C@]54[C@]3(C)[C@H](O)C[C@@H]12,98.3
18,O=P1(NCCCl)OCCCN1CCCl (stereo not drawn) [Ifosfamide],105
19,C[C@]12C=CC(=O)C=C1CC[C@@H]1[C@@H]2CC[C@]2(C)C(=O)CC[C@@H]12,101
20,C[C@@H]1O[C@@H](O[C@H]2C[C@@H](O)[C@]3(CO)[C@H]4[C@H](O)C[C@]5(C)[C@@H](C6=CC(=O)OC6)CC[C@]5(O)[C@@H]4CC[C@]3(O)C2)[C@H](O)[C@H](O)[C@H]1O,1.94
21,CNC(=O)Oc1ccc2c(c1)[C@]1(C)CCN(C)[C@@H]1N2C,106
22,C[C@H](N)[C@H](O)c1ccc(O)c(O)c1,105
23,CC(=O)O[C@@H]1C[C@H]2C(C)(C)C(=O)C=C[C@]2(C)[C@H]2CC[C@]3(C)C(=CC(=O)O[C@H]3c3ccoc3)[C@@]21C,75.1
24,"C[C@]12CCC(=O)C[C@@H]1CC[C@@H]1[C@@H]2CC[C@]2(C)C(=O)CC[C@@H]12 [5alpha-ANDROSTAN-3,17-DIONE]",101
25,CO[C@H]1C[C@H](O[C@H]2CC[C@]3(C=O)[C@H]4CC[C@]5(C)[C@@H](C6=CC(=O)OC6)CC[C@]5(O)[C@@H]4CC[C@]3(O)C2)O[C@H](C)[C@H]1O,3.81

row,SMILES,cell viability [%]
1,O=C1C=CC(=O)c2ccccc21,89.5
2,C=C[C@H]1CN2CC[C@H]1C[C@H]2[C@H](O)c1ccnc2ccccc12,105
3,CCC(C)C(=O)O[C@@H]1C[C@@]2(C)[C@H](c3ccoc3)OC(=O)CC23OC2(C)O[C@]14[C@]1(C)[C@@H](CC(=O)OC)C5(C)CC1(O)[C@](O)(C5OC(=O)C1(C)OC1C)[C@@H](OC(C)=O)[C@]34O2 (stereo partly drawn),95.6
4,CC1(C)C2CC(=O)[C@]3(C)C(CC[C@@]4(C)[C@H](c5ccoc5)OC(=O)[C@H]5O[C@]543)[C@@]2(C)C(=O)C[C@H]1O (stereo partly drawn),87.6
5,Oc1cc(Cl)ccc1Oc1ccc(Cl)cc1Cl,95.1
6,O=P1(NCCCl)OCCCN1CCCl (stereo not drawn),105
7,C#CCN(C)[C@H](C)Cc1ccccc1,84.3
8,COc1cc2ccc(=O)oc2c2ccoc12,104
9,C=CCC1(C(C)CCC)C(=O)NC(=S)NC1=O (stereo not drawn),89.9
10,C=C(C)c1cc2cc(C(C)=O)c(O)cc2o1,104
11,CN(C)C(=S)SSC(=S)N(C)C,1.29
12,C[C@H]1O[C@H](O[C@H]2[C@H](O)[C@@H](O)[C@@H](O)[C@H](O)[C@@H]2O)[C@@H](N)C[C@@H]1NC(=N)C(=O)O,103
13,O=C(O)COc1cc(Cl)c(Cl)cc1Cl,98.7
14,OC[C@@H]1CCCN2CCCC[C@H]12,83
15,CC[C@@]1(O)C[C@H](O)c2c(cc3c(c2O)C(=O)c2c(O)ccc(O)c2C3=O)[C@H]1C(=O)OC,99.6
16,COc1cc2c(cc1O)CCN[C@@H]2C,112
17,CC(=O)[O][Hg][c]1ccccc1,1.17
18,CC(O)(CS(=O)(=O)c1ccc(F)cc1)C(=O)Nc1ccc(C#N)c(C(F)(F)F)c1 (stereo not drawn) [Bicalutamide (Casodex)],101
19,NCC(=O)c1ccccc1,130
20,COc1cc2c(cc1OC)[C@@H]1C(=O)c3ccc4oc(C(C)C)cc4c3O[C@@H]1CO2,81.7
21,CNC(C)C(O)c1ccccc1 (stereo not drawn),96.1
22,CNc1ccc(C(=O)CC(O)CCC(C)C2OC(=O)CC(O)CC(=O)CC(O)CC(O)CC(O)CC(O)CC3(O)CC(O)C(C(=O)OC)C(CC(O[C@@H]4O[C@H](C)[C@@H](O)[C@H](N)[C@@H]4O)/C=C/C=C/C=C/C=C/C=C/C=C/C=C/C2C)O3)cc1.COC(=O)C1C(O)CC2(O)CC(O)CC(O)CC(O)CC(O)CC(=O)CC(O)CC(=O)OC(C(C)CCC(O)CC(=O)c3ccc(N)cc3)C(C)/C=C/C=C/C=C/C=C/C=C/C=C/C=C/C(O[C@@H]3O[C@H](C)[C@@H](O)[C@H](N)[C@@H]3O)CC1O2 (stereo partly drawn),93.4
23,CC1(C)N([O-])[N+](=O)C1(C)Br (stereo not drawn),109
24,CN1C[C@H](C(=O)N[C@]2(C)O[C@@]3(O)[C@@H]4CCCN4C(=O)[C@H](Cc4ccccc4)N3C2=O)C=C2c3cccc4[nH]cc(c34)C[C@H]21,48.2
25,CC(=O)CC1CCCCN1 (stereo not drawn),102

row,SMILES,cell viability [%]
1,COc1ccc2c(c1OC)C(=O)O[C@@H]2[C@H]1c2cc3c(cc2CCN1C)OCO3,88
2,COc1cc([C@@H]2c3cc4c(cc3[C@H](O)[C@H]3COC(=O)[C@@H]23)OCO4)cc(OC)c1OC,12.3
3,O=C([O-])c1ccccc1-c1c2cc(Br)c(=O)cc-2oc2[c]([Hg+])c([O-])c(Br)cc12.[Na+].[Na+].[OH-],87.1
4,CC(C)CCCC1(C)C=Cc2c(O)c3c(c(CCC(C)C)c2O1)OC12C(CC4CC1C(C)(C)OC2(CCC(C)C(=O)O)C4O)C3=O (stereo not drawn),106
5,CC(C)c1cc2c(c(O)c1O)[C@@]1(C(=O)O)CCCC(C)(C)[C@@H]1CC2,107
6,O=C1CN=C(c2ccccc2Cl)c2cc([N+](=O)[O-])ccc2N1,87
7,CCN1C[C@]2(OC(=O)c3ccccc3NC(C)=O)CC[C@H](OC)[C@@]34[C@@H]2C[C@@H]([C@@H]13)[C@@]1(O)C[C@H](OC)[C@H]2C[C@@H]4[C@]1(O)[C@H]2OC,96.8
8,Nc1ncn[nH]1,109
9,Cc1c(O)c(O)cc2c1CC=C1[C@@]2(C)CC[C@@]2(C)[C@@H]3C[C@](C)(C(=O)O)CC[C@]3(C)CC[C@]12C,11.5
10,COc1cc2c(c(OC)c1OC)-c1ccc(OC)c(=O)cc1[C@@H](NC(C)=O)CC2,6.75
11,COc1cc2c(cc1O)C[C@H]1c3c(cc(O)c(OC)c3-2)CCN1C,99
12,COc1cc([C@@H]2c3cc4c(cc3[C@H](OC(C)=O)[C@H]3COC(=O)[C@H]23)OCO4)cc(OC)c1OC,6.04
13,CCC12C=CCN3CC[C@@]4(c5ccc(OC)cc5N(C)[C@H]4[C@@](O)(C(=O)OC)[C@@H]1OC(C)=O)[C@@H]32 (stereo partly drawn),94
14,CC(=O)O[C@@H]1[C@H]2CC[C@H]3[C@@](C)(O)[C@@H]4C[C@H](O)C(C)(C)[C@@]4(O)[C@H](O)C[C@@]13C[C@@]2(C)O,100
15,C/C=C(\C)C(=O)O[C@H]1C[C@@H](OC(C)=O)[C@@]2(C(=O)OC)CO[C@H]3[C@@H](O)[C@@](C)([C@]45O[C@@]4(C)[C@H]4C[C@@H]5O[C@@H]5OC=C[C@@]54O)[C@H]4[C@]1(CO[C@]4(O)C(=O)OC)[C@@H]32,97.3
16,CCCC(C)C1(CC)C(=O)NC(=S)NC1=O (stereo not drawn),96.6
17,O=C(O)CCC1NCC2CC1CN1CCCCC21 (stereo not drawn),93.6
18,C/C=C/c1ccc2c(c1)OCO2,108
19,C[N+]12CC[C@@]34c5ccccc5N5C(=O)C[C@@H]6OCC=C(C1)[C@H](C[C@@H]32)[C@@H]6[C@H]54 (stereo partly drawn),102
20,Cc1ncc(CNC(=O)N(CCCl)N=O)c(N)n1,111
21,CC[C@@]1(O)C[C@H](O[C@H]2C[C@H](N(C)C)[C@H](O)[C@H](C)O2)c2c(cc3c(c2O)C(=O)c2c(O)ccc(O)c2C3=O)[C@H]1C(=O)OC,0.762
22,CC[C@@]1(O)C[C@H](O[C@H]2C[C@H](N(C)C)[C@H](O)[C@H](C)O2)c2c(cc3c(c2O)C(=O)c2c(O)cccc2C3=O)[C@H]1C(=O)OC,38.5
23,c1cncc([C@@H]2CCCCN2)c1,107
